# Measured values as given in paper PMC11006913.
# Where a chain is given by its changes, count along the chain named.
# Columns and labels:
# Experiment in all cases: PBM; 200 nM protein, PBS
# Conditions in all cases: dsDNA, one strand shown
# ALX4 [1] = target: ALX4 (Homo sapiens, UniProt Q9H161 200-286)
# ALX4 [2] = target: ALX4 (Homo sapiens, UniProt Q9H161 200-286, Q225E)
# HOXA4 = HOXA4 (Homo sapiens, UniProt Q00056 201-287, R217L)
# NKX2-6 [3] = target: T1, NKX2-6 (Homo sapiens, UniProt A6NCS4 118-204)
# T1 sequence: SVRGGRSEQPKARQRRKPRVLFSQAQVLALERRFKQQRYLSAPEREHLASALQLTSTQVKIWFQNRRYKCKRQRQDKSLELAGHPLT
# NKX2-6 [4] = target: T2, NKX2-6 (Homo sapiens, UniProt A6NCS4 118-204, F151L)
# T2 sequence: T1 sequence with F34L
# SHOX = SHOX (Homo sapiens, UniProt O15266 103-189, R173C)
# HESX1 [5] = target: HESX1 (Homo sapiens, UniProt Q9UBX0 95-180, R109Q)
# HESX1 [6] = target: HESX1 (Homo sapiens, UniProt Q9UBX0 95-180, F115L)
# HOXD13 [7] = target: HOXD13 (Homo sapiens, UniProt P35453 263-343)
# HOXD13 [8] = target: HOXD13 (Homo sapiens, UniProt P35453 263-343, T313A)
# VAX1 [9] = target: VAX1 (Homo sapiens, UniProt Q5SQQ9 86-172)
# VAX1 [10] = target: VAX1 (Homo sapiens, UniProt Q5SQQ9 86-172, T142I)
# VAX1 [11] = target: VAX1 (Homo sapiens, UniProt Q5SQQ9 86-172, K157R)
# PAX4 [12] = target: T3, PAX4 (Homo sapiens, UniProt O43316 9-242, R200K)
# T3 sequence: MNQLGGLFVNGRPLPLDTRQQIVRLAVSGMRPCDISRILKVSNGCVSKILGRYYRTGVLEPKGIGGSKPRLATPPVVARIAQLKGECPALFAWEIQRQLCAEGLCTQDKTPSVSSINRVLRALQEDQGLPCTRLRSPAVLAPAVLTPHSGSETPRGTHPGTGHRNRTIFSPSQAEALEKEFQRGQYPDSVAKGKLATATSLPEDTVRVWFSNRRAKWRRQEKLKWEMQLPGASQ
# PAX4 [13] = target: T4, PAX4 (Homo sapiens, UniProt O43316 9-242)
# T4 sequence: T3 sequence with K192R
# HOXA2 [14] = target: HOXA2 (Homo sapiens, UniProt O43364 129-215, R185T)
# PAX4 [15] = target: T5, PAX4 (Homo sapiens, UniProt O43316 9-242, R200Q)
# T5 sequence: T3 sequence with K192Q
# HOXA2 [16] = target: HOXA2 (Homo sapiens, UniProt O43364 129-215, R185K)
# PAX4 [17] = target: T6, PAX4 (Homo sapiens, UniProt O43316 9-242, F177V)
# T6 sequence: T3 sequence with F169V, K192R
# PAX4 [18] = target: T7, PAX4 (Homo sapiens, UniProt O43316 9-242, F177Y)
# T7 sequence: T3 sequence with F169Y, K192R
# PAX4 [19] = target: T8, PAX4 (Homo sapiens, UniProt O43316 9-242, R227W)
# T8 sequence: T3 sequence with K192R, R219W
# HOXA2 [20] = target: HOXA2 (Homo sapiens, UniProt O43364 129-215, Y150S)
# HOXA2 [21] = target: HOXA2 (Homo sapiens, UniProt O43364 129-215)
# HOXA2 (Homo sapiens, UniProt O43364 129-215), sequence (O43364 129-215): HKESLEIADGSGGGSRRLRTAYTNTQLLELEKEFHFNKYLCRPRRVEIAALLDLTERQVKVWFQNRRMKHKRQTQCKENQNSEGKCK
# ALX4 (Homo sapiens, UniProt Q9H161 200-286, Q225E), sequence (Q9H161 200-286 Q225E): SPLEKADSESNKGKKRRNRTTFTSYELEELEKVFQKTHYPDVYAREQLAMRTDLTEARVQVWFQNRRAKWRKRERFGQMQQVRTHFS
# ALX4 (Homo sapiens, UniProt Q9H161 200-286), sequence (Q9H161 200-286): as the sequence (Q9H161 200-286 Q225E) above, with E26Q counted along it
# HESX1 (Homo sapiens, UniProt Q9UBX0 95-180, F115L), sequence (Q9UBX0 95-180 F115L): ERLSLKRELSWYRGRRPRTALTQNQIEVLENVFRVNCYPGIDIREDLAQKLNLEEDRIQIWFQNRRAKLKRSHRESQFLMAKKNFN
# HESX1 (Homo sapiens, UniProt Q9UBX0 95-180, R109Q), sequence (Q9UBX0 95-180 R109Q): as the sequence (Q9UBX0 95-180 F115L) above, with R15Q, L21F counted along it
# VAX1 (Homo sapiens, UniProt Q5SQQ9 86-172, K157R), sequence (Q5SQQ9 86-172 K157R): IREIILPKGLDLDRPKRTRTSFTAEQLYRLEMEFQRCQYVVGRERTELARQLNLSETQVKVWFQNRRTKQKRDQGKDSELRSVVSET
# VAX1 (Homo sapiens, UniProt Q5SQQ9 86-172, T142I), sequence (Q5SQQ9 86-172 T142I): as the sequence (Q5SQQ9 86-172 K157R) above, with T57I, R72K counted along it
# VAX1 (Homo sapiens, UniProt Q5SQQ9 86-172), sequence (Q5SQQ9 86-172): as the sequence (Q5SQQ9 86-172 K157R) above, with R72K counted along it
# SHOX, sequence (O15266 103-189 R173C): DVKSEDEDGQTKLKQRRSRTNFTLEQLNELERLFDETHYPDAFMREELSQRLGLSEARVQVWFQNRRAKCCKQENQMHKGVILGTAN
# HOXA2 (Homo sapiens, UniProt O43364 129-215, R185T), sequence (O43364 129-215 R185T): as the sequence (O43364 129-215) above, with R57T counted along it
# HOXA2 (Homo sapiens, UniProt O43364 129-215, R185K), sequence (O43364 129-215 R185K): as the sequence (O43364 129-215) above, with R57K counted along it
# HOXA2 (Homo sapiens, UniProt O43364 129-215, Y150S), sequence (O43364 129-215 Y150S): as the sequence (O43364 129-215) above, with Y22S counted along it
# HOXA4, sequence (Q00056 201-287 R217L): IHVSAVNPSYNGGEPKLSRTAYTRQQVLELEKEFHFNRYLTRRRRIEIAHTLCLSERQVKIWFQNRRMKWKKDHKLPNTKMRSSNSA
# HOXD13 (Homo sapiens, UniProt P35453 263-343, T313A), sequence (P35453 263-343 T313A): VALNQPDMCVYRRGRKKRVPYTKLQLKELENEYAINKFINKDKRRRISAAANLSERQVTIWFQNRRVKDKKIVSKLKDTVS
# HOXD13 (Homo sapiens, UniProt P35453 263-343), sequence (P35453 263-343): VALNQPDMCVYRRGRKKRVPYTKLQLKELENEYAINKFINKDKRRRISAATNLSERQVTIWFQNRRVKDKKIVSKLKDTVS
sequence,measurement,setting,value
TATTTTGA,binding signal,ALX4 [1],"9.82 upbm affinity estimate (log intensity, higher = more binding, comparable within an allelic series)"
same,binding signal,ALX4 [2],"9.39 upbm affinity estimate (log intensity, higher = more binding, comparable within an allelic series)"
ATTAACCA,binding signal,ALX4 [1],"12.4 upbm affinity estimate (log intensity, higher = more binding, comparable within an allelic series)"
same,binding signal,ALX4 [2],"11.3 upbm affinity estimate (log intensity, higher = more binding, comparable within an allelic series)"
AGAGCCTC,binding signal,ALX4 [1],"7.96 upbm affinity estimate (log intensity, higher = more binding, comparable within an allelic series)"
same,binding signal,ALX4 [2],"7.95 upbm affinity estimate (log intensity, higher = more binding, comparable within an allelic series)"
GAATACAA,binding signal,ALX4 [1],"9.67 upbm affinity estimate (log intensity, higher = more binding, comparable within an allelic series)"
same,binding signal,ALX4 [2],"9.34 upbm affinity estimate (log intensity, higher = more binding, comparable within an allelic series)"
GTAAAATA,binding signal,ALX4 [1],"10.2 upbm affinity estimate (log intensity, higher = more binding, comparable within an allelic series)"
same,binding signal,ALX4 [2],"9.6 upbm affinity estimate (log intensity, higher = more binding, comparable within an allelic series)"
GCAGACCC,binding signal,ALX4 [1],"7.9 upbm affinity estimate (log intensity, higher = more binding, comparable within an allelic series)"
same,binding signal,ALX4 [2],"8.2 upbm affinity estimate (log intensity, higher = more binding, comparable within an allelic series)"
CGACATCC,binding signal,ALX4 [1],"7.95 upbm affinity estimate (log intensity, higher = more binding, comparable within an allelic series)"
same,binding signal,ALX4 [2],"8.23 upbm affinity estimate (log intensity, higher = more binding, comparable within an allelic series)"
CTCGATCC,binding signal,ALX4 [1],"8.2 upbm affinity estimate (log intensity, higher = more binding, comparable within an allelic series)"
same,binding signal,ALX4 [2],"8.33 upbm affinity estimate (log intensity, higher = more binding, comparable within an allelic series)"
CGATATAA,binding signal,ALX4 [1],"10.2 upbm affinity estimate (log intensity, higher = more binding, comparable within an allelic series)"
same,binding signal,ALX4 [2],"9.67 upbm affinity estimate (log intensity, higher = more binding, comparable within an allelic series)"
CCATCGGA,binding signal,ALX4 [1],"8.15 upbm affinity estimate (log intensity, higher = more binding, comparable within an allelic series)"
same,binding signal,ALX4 [2],"8.29 upbm affinity estimate (log intensity, higher = more binding, comparable within an allelic series)"
AAGTAATT,binding signal,HOXA4,"12 upbm affinity estimate (log intensity, higher = more binding, comparable within an allelic series)"
CCACATGG,binding signal,NKX2-6 [3],"9.61 upbm affinity estimate (log intensity, higher = more binding, comparable within an allelic series)"
same,binding signal,NKX2-6 [4],"9.23 upbm affinity estimate (log intensity, higher = more binding, comparable within an allelic series)"
AATTAGAA,binding signal,SHOX,"9.39 upbm affinity estimate (log intensity, higher = more binding, comparable within an allelic series)"
same,binding signal,HESX1 [5],"8.83 upbm affinity estimate (log intensity, higher = more binding, comparable within an allelic series)"
same,binding signal,HESX1 [6],"7.75 upbm affinity estimate (log intensity, higher = more binding, comparable within an allelic series)"
AATTTATC,binding signal,HOXD13 [7],"11 upbm affinity estimate (log intensity, higher = more binding, comparable within an allelic series)"
same,binding signal,HOXD13 [8],"10.9 upbm affinity estimate (log intensity, higher = more binding, comparable within an allelic series)"
AATTAAAG,binding signal,HESX1 [5],"8.69 upbm affinity estimate (log intensity, higher = more binding, comparable within an allelic series)"
AGGAGCCC,binding signal,VAX1 [9],"6.97 upbm affinity estimate (log intensity, higher = more binding, comparable within an allelic series)"
same,binding signal,VAX1 [10],"7.08 upbm affinity estimate (log intensity, higher = more binding, comparable within an allelic series)"
same,binding signal,VAX1 [11],"7.05 upbm affinity estimate (log intensity, higher = more binding, comparable within an allelic series)"
CCGTCTAG,binding signal,VAX1 [9],"6.91 upbm affinity estimate (log intensity, higher = more binding, comparable within an allelic series)"
same,binding signal,VAX1 [10],"7.09 upbm affinity estimate (log intensity, higher = more binding, comparable within an allelic series)"
same,binding signal,VAX1 [11],"7.03 upbm affinity estimate (log intensity, higher = more binding, comparable within an allelic series)"
AATTATGT,binding signal,HESX1 [6],"7.75 upbm affinity estimate (log intensity, higher = more binding, comparable within an allelic series)"
CGGGGCGC,binding signal,PAX4 [12],"9.09 upbm affinity estimate (log intensity, higher = more binding, comparable within an allelic series)"
same,binding signal,PAX4 [13],"9 upbm affinity estimate (log intensity, higher = more binding, comparable within an allelic series)"
same,binding signal,HOXA2 [14],"7.19 upbm affinity estimate (log intensity, higher = more binding, comparable within an allelic series)"
same,binding signal,PAX4 [15],"8.96 upbm affinity estimate (log intensity, higher = more binding, comparable within an allelic series)"
same,binding signal,HOXA2 [16],"9.85 upbm affinity estimate (log intensity, higher = more binding, comparable within an allelic series)"
same,binding signal,PAX4 [17],"8.91 upbm affinity estimate (log intensity, higher = more binding, comparable within an allelic series)"
same,binding signal,PAX4 [18],"9.04 upbm affinity estimate (log intensity, higher = more binding, comparable within an allelic series)"
same,binding signal,PAX4 [19],"9.06 upbm affinity estimate (log intensity, higher = more binding, comparable within an allelic series)"
same,binding signal,HOXA2 [20],"10.3 upbm affinity estimate (log intensity, higher = more binding, comparable within an allelic series)"
same,binding signal,HOXA2 [21],"7.21 upbm affinity estimate (log intensity, higher = more binding, comparable within an allelic series)"
